Results reported in PubChem BioAssay (Tox21).
Inconclusive results are not listed. Entries that show only a call come without a potency. Values without a mark were called inactive. Activity calls are given as the source filed them. Calls come from the whole dose curve; as a rule, active = well fitted activation curve with a large enough effect in the signal ratio in the repeat runs (not every such curve was filed as active); inconclusive = weak or mixed curves; inactive = flat fitted curve, though single readings scatter; the % refers to the signal ratio.

test: p53 small molecule agonists, cell-based qHTS assay (AID 1963582); conditions: HCT-116 p53RE-bla reporter, beta-lactamase FRET ratio, 16 h; series mostly up to 66 µM; activation: at the top concentration
Description: National Center for Advancing Translational Sciences [NCATS]
Division of Preclinical Innovation [DPI]
U.S. Environmental Protection Agency [EPA]
National Institutes of Environmental Health Sciences [NIEHS]
National Toxicology Program [NTP]
U.S. Food and Drug Administration [FDA]
p53, a tumor suppressor protein, is activated following cellular insult, including DNA damage and other cellular stresses. The activation of p53 regulates cell fate by inducing DNA repair, cell cycle arrest, apoptosis, or cellular senescence. The activation of p53, therefore, is a good indicator of DNA damage and other cellular stresses. […] The activation of the reporter gene under culture conditions can be detected by fluorescence intensity. This cell line was used to screen the Tox21 10K compound library in a 1536-well plate format and to identify agonists that activate the p53 signaling pathway.
Tox21 Assay Protocol Summary:
The p53RE-bla cells were dispensed at 4,000 cells/5 ul/well in 1536-well black wall/clear bottom plates using a Multidrop dispenser. After the assay plates were incubated at a 37 C/5% CO2 incubator for 5 hours, 23 nL of compounds dissolved in DMSO, positive controls or DMSO only was transferred to the assay plate by a pin tool. The plates were incubated at 37 C for 16 hours. After 1 uL of LiveBLAzerTM B/G FRET substrate was added using a Flying Reagent Dispenser, the plates were incubated at room temperature for 2 hours, and fluorescence intensity was measured by an Envision plate reader.

SMILES	Potency	activation
CCCOC(=O)NCCCN(C)C	inactive	–
NS(=O)(=O)c1cc2c(cc1Cl)NCNS2(=O)=O	inactive	–
Cc1ncc[nH]1	–	-0.188%
Cc1c(N(C)CS(=O)(=O)O)c(=O)n(-c2ccccc2)n1C	inactive	–
NC(N)=S	–	0.743%
NC(=O)NC1NC(=O)NC1=O (stereo not given)	inactive	–
CCCCCCOCCO	inactive	–
COCN(COC)c1nc(N(COC)COC)nc(N(COC)COC)n1	inactive	–
CCO[Si](CCCN)(OCC)OCC	inactive	–
CN(C)C(=O)Nc1ccc(Cl)c(Cl)c1	inactive	–
Nc1ccc(S(=O)(=O)c2ccc(N)cc2)cc1	inactive	–
CC(O)COc1ccccc1 (stereo not given)	inactive	–
CC(=O)Nc1ccc2c(c1)Cc1cc(NC(C)=O)ccc1-2	inactive	–
CCc1cc(C(N)=S)ccn1	inactive	–
CC(C)(C)NC(=O)[C@H]1CC[C@H]2[C@@H]3CC[C@H]4NC(=O)C=C[C@]4(C)[C@H]3CC[C@]12C	inactive	–
CC(=O)Nc1cccc(O)c1	inactive	–
CCCCC/C=C\C/C=C\CCCCCCCC(=O)OC	–	-2.74%
CC1=CC(=O)CC(C)(C)C1	inactive	–
C[C@@H](O)[C@H]1C(=O)N2C(C(=O)O)=C(S[C@@H]3CN[C@H](C(=O)N(C)C)C3)[C@H](C)[C@H]12	inactive	–
COC(=O)c1ccccc1O	inactive	–

SMILES	Potency	activation
C=CN1CCCC1=O	inactive	–
O=C(O)CCCCC(=O)O	inactive	–
Cc1ccnc2c1NC(=O)c1cccnc1N2C1CC1	inactive	–
OC1CCCCC1	inactive	–
CCCCCCCCCCCCCC[N+](C)(C)Cc1ccccc1	–	10.9% [at 30.3 µM]
Cc1ccc(C)c(C)c1	inactive	–
CC(O)CO (stereo not given)	inactive	–
CN(C)CCC(c1ccccc1)c1ccccn1 (stereo not given)	inactive	–
CCOc1ccc(NC(C)=O)cc1	inactive	–
Cc1cc(=O)n(-c2ccccc2)n1C	inactive	–
CC(=O)O[C@]1(C(C)=O)CC[C@H]2[C@@H]3C[C@H](C)C4=CC(=O)CC[C@]4(C)[C@H]3CC[C@@]21C	–	0.604%
CCCCCNCCCCC	inactive	–
OC[C@H]1O[C@H](O[C@]2(CCl)O[C@H](CCl)[C@@H](O)[C@@H]2O)[C@H](O)[C@@H](O)[C@H]1Cl	inactive	–
Cc1ccc2ncccc2c1	inactive	–
CN(C)C	inactive	–
CC(=O)OC(C)C	inactive	–
CCCCCCCCCC	inactive	–
CCc1ccc(CCOc2ccc(CC3SC(=O)NC3=O)cc2)nc1 (stereo not given)	–	-6.21%
Cc1ccccc1C=O	inactive	–
CCCCOCCOCCSC#N	inactive	–
